From PubChem
Compounds with a hit are over-represented: about 2.9% of the library has one in this group of screens.
KLK7 zymogen act – proKLK7 (human) activation, primary screen | activation, % at 7 µM | purified proKLK7, EDANS-DABCYL substrate fluorescence; 100% is mature enzyme control, 0% vehicle | hit rate 0.9% among 370,000 | P49862;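 active means activation above the mean of all tested compounds plus 3 SD, computed per campaign excluding outliers beyond control limits, cut at about 13% in these data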
Target sequence (P49862 whole entry, looked up): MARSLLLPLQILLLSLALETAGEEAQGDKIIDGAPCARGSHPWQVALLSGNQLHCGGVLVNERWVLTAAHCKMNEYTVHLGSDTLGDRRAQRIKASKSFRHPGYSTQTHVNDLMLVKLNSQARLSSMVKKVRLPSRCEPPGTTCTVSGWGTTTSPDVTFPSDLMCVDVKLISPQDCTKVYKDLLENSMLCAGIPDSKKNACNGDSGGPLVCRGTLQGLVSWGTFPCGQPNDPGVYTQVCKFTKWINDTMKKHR
PLCg1 inh – blocks human PLC-gamma1 enzyme activity | AID 720700 | inhibition, % at 12.2 µM | purified PLC-gamma1, fluorogenic substrate, fluorescence | P19174 | hit rate 0.84% among 370,000; in the data active means inhibition above about 9.5%
ADAM10 inh – ADAM10 inhibition, QFRET primary screen. recombinant ADAM10, EDANS/DABCYL FRET peptide cleavage, 3 h. inhibition, % at 7 µM. AID 720582. O14672. hit rate 0.62% among 370,000;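 active means inhibition above a per-campaign cutoff equal to the mean of compounds falling between control-based bounds plus 3 SD, cut at about 20% in these data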;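 further: 0% = DMSO wells while the 100% control is not disclosed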
PLC-beta3 inh – PLC-beta3 (human) inhibition, primary screen. Q01970. Purified PLC-beta3, fluorogenic substrate, fluorescence. hit rate 0.18% among 370,000. inhibition, % at 12.2 µM. AID 720704; in the data active means inhibition above about 11%;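 further: 0% = median of compound wells on plate and 100% = full blocker control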
ADAM17 inh – inhibitors of human ADAM17. P78536. recombinant ADAM17, EDANS/DABCYL FRET peptide cleavage. inhibition, % at 6.95 µM. hit rate 0.83% among 370,000. AID 720648;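 active means inhibition above the mean of compounds lying between control limits plus 3 SD, set per campaign, cut at about 8.5% in these data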;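 further: 0% = DMSO-only wells as the low control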
ADAM10 ctr – ADAM10 inhibition, counter-screen for ADAM17 exosite hits | shares compounds with ADAM17 inh | recombinant ADAM10, EDANS/DABCYL FRET peptide cleavage, 3 h | inhibition, % at 6.95 µM | hit rate 47% among 2,900;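 active means mean inhibition over the triplicate runs exceeds the activity threshold set in the earlier primary screen, cut at about 20% in these data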;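 further: 0% = DMSO wells and 100% = marimastat wells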
ADAM17 confirm – confirmation of inhibitors of human ADAM17. shares compounds with ADAM17 inh. recombinant ADAM17, EDANS/DABCYL QFRET peptide cleavage. inhibition, % at 6.95 µM. hit rate 65% among 2,900. AID 743257;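 active means mean inhibition across replicates above the hit cutoff set in the primary screen, cut at about 8.5% in these data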;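 further: 0% = DMSO wells and 100% = marimastat wells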
The depositor's hits bear a star; i = inactive; / = not tested or not shown.

SMILES	KLK7 zymogen act	PLCg1 inh	ADAM10 inh	PLC-beta3 inh	ADAM17 inh	ADAM10 ctr	ADAM17 confirm
COc1cc(OC)cc(N(C(=O)C2COc3ccccc3O2)C(C(=O)NC2CCCCC2)c2ccc(O)cc2)c1 (stereo not drawn)	0.1	1.0	15.2	0.7	11.1*	15.0	10.0*
Cc1cc(C)n(Cc2ccc(C(=O)NCc3ccco3)o2)n1	0.3	4.4	-0.3	3.2	9.4*	-7.6	-1.6
COC(=O)C1=C(C)N(Cc2cccc(C(F)(F)F)c2)C(=NCc2ccccc2C(F)(F)F)NC1c1cccc(F)c1 (stereo not drawn)	-0.7	5.4	14.5	4.5	9.6*	20.6*	17.5*
COc1ccc(OCCOc2ccc(S(=O)(=O)N3CCCC3)cc2[N+](=O)[O-])cc1	-0.1	-6.4	9.2	-5.2	1.2	/	/
O=C(Nc1ccccc1N1CCCCC1)c1ccc(F)c(S(=O)(=O)N2CCOCC2)c1	0.3	2.3	3.9	-0.9	3.6	/	/
CCN(CC)CCn1c(SCC(=O)Nc2cccc(OC)c2)nc2c(sc3ccccc32)c1=O	-0.9	-15.8	-319.1	-30.4	-113.3	/	/
CCOC(=O)[C@]12CCCCC/C=C\1N(CCc1ccc(Cl)cc1)C(=O)[C@H]2CC(=O)NCc1ccccc1	-0.4	7.7	13.8	1.6	10.8*	25.4*	11.8*
CC(C)(C)C1CCC(=O)C(C2(O)C(=O)Nc3ccccc32)C1 (stereo not drawn)	-0.6	5.9	2.6	8.6	12.0*	-3.3	1.5
CN1CCN(c2nc(-c3ccccc3)cc(C(F)(F)F)n2)CC1	0.7	-6.7	-26.8	-8.0	-10.3	/	/
Cc1c(C(=O)NCc2ccccn2)oc2ccc(S(=O)(=O)N3CCC4(CC3)OCCO4)cc12	0.3	0.3	5.3	0.3	0.9	/	/
COc1cccc(-c2nnc(SCC(=O)Nc3ccc(Oc4ccccc4)cc3)n2Cc2ccco2)c1	0.9	0.5	9.2	-4.6	9.1*	26.7*	15.9*
CCCCc1cc(=O)oc2cc(C)c(CN3CCCC3)c(O)c12	0.5	-42.2	5.4	-72.0	0.1	/	/
CCCCc1nnn2c1C1c3cc(-c4cccnc4)ccc3CCN1C(=O)C2 (stereo not drawn)	-0.1	-6.7	-5.3	2.5	2.8	/	/
CC(C)CNC(=S)NC1CC2CCCC(C1)N2Cc1cccs1 (stereo not drawn)	0.5	3.6	8.2	2.0	12.2*	11.0	7.3
CC(CCc1ccccc1)NC(=O)C(Cc1ccccc1)NS(=O)(=O)c1cccs1 (stereo not drawn)	0.5	6.6	3.0	3.2	9.8*	21.3*	9.3*
Cc1cc(C)c(O)c(C(=O)CC2CC(=O)NC(=O)C2)c1	0.1	-0.7	-8.1	2.1	-2.1	/	/
COc1ccc([N+](=O)[O-])cc1NCc1cccnc1	-0.5	-3.9	-9.8	0.2	-2.7	/	/
CCCCC(=O)N[C@H]1CC[C@@]23CCCN2C(=O)CCC[C@H]3[C@H]1CCC	/	0.1	-2.7	3.1	-0.1	/	/
CCN(C(=O)C1=COCCO1)c1nc2c(C)cccc2s1	-0.2	4.0	5.1	0.0	9.3*	-1.5	3.1
CCC[C@H]1[C@@H](NC(=O)c2ccc(Cl)c(C(F)(F)F)c2)CC[C@@]23CCCN2C(=O)CCC[C@@H]13	/	-0.7	0.7	-0.7	0.2	/	/
COc1ccc(S[C@]2(C(=O)N(C)C)CC(=O)N(C(=O)CCc3ccccc3)[C@@H]2c2ccc(OC)cc2)cc1	-0.4	4.6	9.3	1.4	10.0*	14.0	9.8*
CC(C)(C)c1ccc(-c2nnc(SCC(=O)Nc3ccccc3-c3ccccc3)n2Cc2ccco2)cc1	0.4	-0.3	17.0	1.2	11.4*	20.4*	17.1*
CC(=O)Nc1ccc(NC(=O)C(C)OC(=O)C23CC4CC(CC(Cl)(C4)C2)C3)cc1 (stereo not drawn)	1.0	5.5	-4.5	2.9	9.9*	6.1	6.3
Cc1ccc(C(Nc2ccccc2)c2ccc3ccc(C)nc3c2O)c(C)c1 (stereo not drawn)	-0.7	-6.7	-2.5	-3.9	1.5	/	/
CCC[C@H]1[C@@H](NC(=O)c2ccc(N(C)C)cc2)CC[C@@]23CCCN2C(=O)CCC[C@@H]13	/	-1.3	-4.3	-4.6	-8.2	/	/
SMILES	KLK7 zymogen act	PLCg1 inh	ADAM10 inh	PLC-beta3 inh	ADAM17 inh	ADAM10 ctr	ADAM17 confirm
CN1CCN(C(c2ccc(C(F)(F)F)cc2)c2cc(Cl)c3cccnc3c2O)CC1 (stereo not drawn)	-0.8	-31.4	16.3	-35.5	12.5*	36.3*	16.4*
CC(=O)N1c2ccc(S(=O)(=O)N3CCC(C(=O)Nc4cccc(C(F)(F)F)c4)CC3)cc2CC1C (stereo not drawn)	-0.3	7.2	11.3	-0.5	10.0*	11.9	9.4*
CC1CC(C)CN(C(=O)Cn2c(=O)n(CCCC(=O)NCc3ccco3)c(=O)c3sccc32)C1 (stereo not drawn)	0.0	-0.3	0.8	-1.9	-2.5	/	/
COC(=O)[C@H](C(C)C)N1Cc2nnn(Cc3ccccc3)c2-c2ccccc2S1(=O)=O	0.4	-0.8	3.2	1.8	2.3	/	/
C=C(C)c1cccc(C(C)(C)NC(=O)N2CCCC2)c1	-0.2	6.3	-3.2	5.4	9.1*	1.2	0.7
CC(C)C[C@H](NC(=O)c1ccc(Cl)c(Cl)c1)C(=O)N1CCC[C@H]1C(=O)NCc1ccccc1	1.0	4.2	-1.6	2.3	-0.3	/	/
CSCCC(NS(=O)(=O)c1cccc(C(F)(F)F)c1)C(=O)N(C)CCOc1ccc(Cl)cc1 (stereo not drawn)	0.8	0.0	17.2	-6.8	10.7*	41.1*	20.7*
O=C(NC1CCCCC1)C1CCCN1S(=O)(=O)c1ccc(F)cc1 (stereo not drawn)	0.3	0.9	1.4	-2.7	-2.1	/	/
O=c1c2ccccc2ncn1-c1ccc(Cl)cc1Cl	-0.5	1.7	-0.9	-6.3	-2.6	/	/
CCN(CC)S(=O)(=O)c1cccc(C(=O)N[C@H](C(=O)OCC(=O)Nc2ccccc2)C(C)C)c1	0.2	1.2	-3.9	2.7	11.1*	5.0	3.9
COC(=O)C1=C(C)N(Cc2ccc(C(F)(F)F)cc2)C(=NCc2ccc3c(c2)OCO3)NC1c1ccccc1 (stereo not drawn)	-0.4	5.5	9.8	7.4	9.6*	10.1	4.8
CN(CC(=O)Nc1cccc(F)c1)C(=O)c1cn(-c2ccccc2)nc1-c1ccc(Cl)cc1	-0.7	3.7	17.9	-5.1	9.4*	27.8*	17.0*
CNC(=S)N1N=C(c2ccc(Br)cc2)CC1c1ccc(Br)cc1 (stereo not drawn)	-1.3	-0.2	14.5	6.0	11.5*	27.4*	17.3*
CC(C)N(C(=O)[C@H]1C[C@H](CC(=O)NCCC2=CCCCC2)C(=O)N2CCc3c([nH]c4cc(-c5ccco5)ccc34)[C@]12C)C(C)C	-3.8	i	-496.1	i	-148.7	/	/
Cc1cc(C)nc(N(C#N)Cc2ccc(Cl)cc2)n1	-0.3	-3.4	9.0	-7.4	-1.8	/	/
